HT1080NT lethal – kills 2HG-producing HT-1080-NT fibrosarcoma cells | HT-1080-NT fibrosarcoma viability, CellTiter-Glo ATP luminescence, 48 h | Potency, µM (top dose mostly 46.1 µM), inactives show at the top dose activity, negative = less viability, usual class: cytotoxic | 360,000 compounds, 1.6% hits | AID 686970;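 further: NT is the 2HG producing partner of a matched IDH1 knockdown line; 0% = DMSO-treated cells and -100% = media-only wells without cells; nearly all actives have a fitted effect of over 55% in size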
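Luminescent CellTiter-Glo readout after 48 hours of compound exposure at 37 degrees C defined viability of HT-1080-NT cells. Activity was normalized to DMSO wells and cell-free media wells; concentration-response curves were fitted and assigned curve classes.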
SW480 rereplic – DNA re-replication induction in SW480 cells; SW480 DNA re-replication, Hoechst DNA content imaging, 48 h; Potency, µM (top dose mostly 46.1 µM), without a hit: at the highest dose re-replication activation, actives largely listed as activators; 340,000 compounds, 1.8% hits; further: % of control where 0% means no effect; nearly all actives have a fitted effect of over 55% in size
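250 cells/well; 23 nL cpd via pin tool; 48 hr, 37 C, 5% CO2; Hoechst 40 min; imager read of total nuclear intensity, ex 405/em 500-530 nm.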
MCF10A rerep – DNA re-replication induction in MCF 10a cells; AID 624296; Potency, µM (highest dose often 46.1 µM), without a hit: at the top dose activity, positive = re-replication, usual class: activators; MCF 10A DNA re-replication, Hoechst nuclear intensity, 48 h; 350,000 compounds, 2.9% hits; further: % of control where 0% means no effect; nearly all actives have a fitted effect of over 50% in size
HT1080 IDH1KD tx – HT-1080 IDH1 knockdown cell toxicity (counter line); 360,000 compounds, 2% hits; Potency, µM (top dose mostly 46.1 µM), without a hit: top-dose activity, negative = toxicity, hits mostly cytotoxic; AID 686971; HT-1080 IDH1 knockdown viability, ATP luminescence, 48 h;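 further: 0% = DMSO wells and -100% = cell-free medium wells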
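% activity derives from luminescence (CellTiter-Glo), normalised to DMSO and no-cell wells. HT-1080-IDH1KD cells, 750/well, had 48 h compound exposure at 37 °C.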
KB-V1 MDR tox – KB-V1 MDR subline cytotoxicity | KB-V1 MDR cells viability, CellTiter-Glo, 72 h | Potency, µM (top dose mostly 46.1 µM), hits mostly cytotoxic | 400,000 compounds, 3.4% hits | AID 1347076; further: on the % scale 0 is the no-effect control and ±100 the full control effect; nearly all actives have a fitted effect of over 60% in size
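Cytotoxicity via CellTiter-Glo luminescence after 72 h compound exposure at 37 degrees C. Cells: drug-selected KB-V1 line, DMEM phenol-red free plus 10% FBS. Compounds tested at multiple concentrations; normalized data fitted to concentration-effect curves.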
KB-3-1 tox – KB-3-1 parental cell cytotoxicity; 400,000 compounds, 1.4% hits; KB-3-1 viability, CellTiter-Glo ATP luminescence, 72 h; Potency, µM (top dose mostly 46.1 µM), most hits filed as cytotoxic; further: on the % scale 0 is the no-effect control and ±100 the full control effect; nearly all actives have a fitted effect of over 60% in size
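Multi-concentration cytotoxicity screen in KB-3-1 cells grown in DMEM lacking phenol red with 10% FBS. After 72 h at 37 °C with compound, ATP-dependent luminescence was recorded.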
Starred values were filed as active, the others as inactive; i = inactive; ? = inconclusive; nt = not tested or not shown. Rows were chosen to be rich in hits. Some 8% of all compounds tested hit in one or more screens of this group. The call rests on the fitted dose curve; in most records, active means well fitted curve in the direction sought with a large enough effect; inconclusive means small, poorly fitted or top-dose-only effect, or another doubt; inactive means no such curve, though single readings can be large; an effect the other way counts as inactive or inconclusive. Potency means the concentration at half of the fitted maximal effect.

SMILES | HT1080NT lethal | SW480 rereplic | MCF10A rerep | HT1080 IDH1KD tx | KB-V1 MDR tox | KB-3-1 tox
CCn1c(CC(=O)Nc2cccc(Cl)c2Cl)nnc1SCCOc1ccc(OC)cc1 | 12.4% | -9.0% | 4.4% | 0.9% | 20.6µM* | i
CCOC(=O)c1cnc2c(C)cc(Cl)cc2c1NCCCN1CCOCC1 | 2.0% | -0.1% | 23.1µM* | 5.4% | i | i
N#CC1=C(SCC(=O)NCc2ccccc2)NC(=O)CC1c1ccco1 (stereo not given) | -4.5% | -2.9% | -6.8% | -0.5% | i | i
O=C1CN(CCN2CC(=O)N(Cc3ccccc3)C(=O)C2)CC(=O)N1Cc1ccccc1 | -5.0% | nt | nt | 0.0% | i | i
O=C(/C=C/Nc1ccc(Oc2ccccc2Cl)cc1)c1ccco1 | ? | ? | ? | ? | ? | 20.6µM*
COc1cccc(/C=C2\SC(=S)N(CCC(=O)NC3C=CS(=O)(=O)C3)C2=O)c1 (stereo not given) | 16.4µM* | ? | ? | ? | i | ?
Cc1cc(/C=N/n2cnnc2)c(C)n1-c1ccc(C(=O)O)cc1 | 0.1% | -4.0% | -4.8% | 4.9% | i | i
CCCC(=O)NC(=S)Nc1cccc(Cl)c1N1CCCCC1 | 5.01µM* | 15.0% | ? | 10µM* | 18.4µM* | ?
Cc1ccc(OCC(=O)N2CCc3ccccc32)c([N+](=O)[O-])n1 | 18.5% | -7.0% | 2.7% | 17.6% | i | 23.1µM*
CN(C)c1ccc(/C=C/c2ccnc3ccc(-c4ccccc4)cc23)cc1 | nt | nt | nt | nt | i | i
COc1ccc(-n2ncc3c(=O)n(CC(=O)Nc4ccc5c(c4)OCCO5)cnc32)cc1 | -30.3% | 27.7% | ? | -11.0% | i | i
O=C(Nc1ccccc1)c1ccccc1NC(=O)C1CCCCC1 | -8.7% | 2.8% | ? | -10.8% | i | i
Cc1nn(-c2ccccc2)c2sc(C(=O)Nc3cccc(Cl)c3)cc12 | nt | nt | nt | nt | ? | i
O=C(CNC(=S)N(Cc1ccccc1)Cc1ccccc1F)NCc1ccc(Cl)cc1 | ? | 17.5% | 23.1µM* | ? | ? | i
CN(C)CCN1CC(O)=C(c2nc3ccccc3s2)C1=N | -6.8% | 3.0% | 18.4µM* | -2.9% | i | i
CC1CCN(CC(=O)Nc2ccc(S(=O)(=O)N3CCC(C)CC3)cc2)CC1 | -13.0% | -6.0% | ? | -7.5% | ? | ?
COc1cc(C2c3cc4c(cc3C(O)C3COCC23)OCO4)cc(OC)c1OC (stereo not given) | 25.9µM* | 13µM* | ? | ? | ? | 5.17µM*
CCC1CN(C(=O)Nc2cc(Cl)ccc2C(=O)OC)c2ccccc2S1 (stereo not given) | nt | nt | nt | nt | i | i
CCN1CCc2c(sc(NC(=O)c3ccc(C(=O)c4ccccc4)cc3)c2C(N)=O)C1 | 20.6µM* | 3.3% | ? | ? | i | i
Cc1ccc(-n2ncc3c(N4CCN(c5ccccc5)CC4)ncnc32)c(C)c1 | -1.9% | 8.5% | ? | -5.0% | 2.31µM* | ?
COc1ccc(OCC(O)Cn2c(Nc3cccc(C)c3)nc3c2c(=O)n(C)c(=O)n3C)cc1 (stereo not given) | 4.6% | -5.4% | 8.3% | 7.1% | i | i
O=C(CCS(=O)(=O)c1ccc(Br)cc1)N1CCN(c2ccc(Cl)cc2)CC1 | 13.8% | 4.5% | 13.3% | -0.4% | 5.8µM* | i
CSc1nsc(SC)c1NC(=O)Nc1ccccn1 | -24.7% | 1.5% | -2.0% | ? | 14.6µM* | i
CCOP(=O)(OCC)C(NC(=O)Nc1cccc(Cl)c1)c1ccccc1 (stereo not given) | -20.5% | 8.4% | ? | -7.6% | i | i
CCCN(CC(=O)Nc1ccccc1OC)C(=O)c1ccc2[nH]c3c(c2c1)CC(C)CC3 (stereo not given) | -1.6% | 11.2% | ? | -21.4% | 16.4µM* | ?
SMILES | HT1080NT lethal | SW480 rereplic | MCF10A rerep | HT1080 IDH1KD tx | KB-V1 MDR tox | KB-3-1 tox
CCSc1ncc(Cl)c(C(=O)N2CCN(c3ccccc3OC)CC2)n1 | nt | nt | nt | nt | 3.66µM* | 6.51µM*
O=C(NCC1OCCc2ccccc21)c1ccc(NC(=O)c2cccc(Br)c2)cc1 (stereo not given) | 2.3% | -2.9% | ? | 3.0% | 2.59µM* | i
O=C(COc1ccccc1)Nc1ccc(C(=O)OCc2cc(=O)n3nc(C4CC4)sc3n2)cc1 | nt | nt | nt | nt | ? | i
CN(CC1CCCO1)S(=O)(=O)c1ccc(C(=O)Nc2nccs2)cc1 (stereo not given) | 17.4% | -21.5% | -1.0% | -12.2% | 18.4µM* | i
CCN(c1ccccc1)S(=O)(=O)c1ccc(Cl)c(NC(=O)COC(=O)C2CC2C)c1 (stereo not given) | -1.4% | 8.4% | -2.4% | -7.4% | i | i
C[n+]1cc(-c2ccccc2)n2c1CCCCC2 | -2.6% | 0.0% | 12.8% | 4.3% | i | ?
CCN(CC)CCCNc1ncnc2ccccc12 | 0.9% | -5.4% | 11.4% | -5.5% | i | i
Cc1ccc(Cn2c(CN3CCC(C(=O)NCc4ccccc4C)CC3)cc3ccccc32)cc1 | nt | nt | nt | nt | i | i
CC1(C)Cc2c(c(N3CCOCC3)nc3sc(-c4ccc(C(=O)O)o4)c(N)c23)CO1 | 5.3% | 19.1% | ? | 10.1% | ? | ?
CCn1c(C)nnc1SCC(=O)Nc1cccc(Cl)c1 | 4.9% | 14.6µM* | 1.5% | 9.5% | ? | i
CCOc1ccccc1CNC(=O)Cc1ccc(NC(=O)N2CCCCc3ccccc32)cc1 | nt | nt | nt | nt | i | i
Cc1cccc2cc(CN(Cc3ccco3)C(=O)c3cccs3)c(=O)[nH]c12 | 0.4% | -0.9% | 5.2% | 1.8% | i | ?
COc1ccc(Nc2ccc(S(=O)(=O)N3CCCCCC3)cc2[N+](=O)[O-])cc1 | -13.8% | -145.5% | -5.1% | -16.1% | 2.91µM* | ?
COc1ccccc1NS(=O)(=O)c1cc(NC(=O)C2CCC2)ccc1N1CCCCC1 | -3.3% | -11.9% | 3.3% | 0.8% | i | i
Cc1ccc(C(=O)Nc2ccc(C(=O)N3CCCCC3C)cc2)cc1 (stereo not given) | 5.9% | -1.8% | 16.2% | -0.4% | ? | i
Cc1cccc(C)c1NC(=O)C1CCCN1S(=O)(=O)c1cccc2nsnc12 (stereo not given) | nt | nt | nt | nt | i | i
COc1cc2c(cc1OC)CN(Cc1ccc(F)cc1)CC2 | 4.4% | ? | -21.8% | -9.7% | i | i
CC(C)c1cc2c(cc1S(=O)(=O)O)[C@@]1(C)CCC[C@@](C)(C(=O)O)[C@@H]1CC2 | nt | 3.1% | 3.4% | nt | nt | nt
CCC(Sc1nc2ccccc2c2nc(CCc3c(C)n[nH]c3C)nn12)C(=O)Nc1ccccc1F (stereo not given) | nt | nt | nt | nt | i | i
